These results are taken from PubChem BioAssay AID2561 (National Center for Advancing Translational Sciences (NCATS), 2010).

Molecules are shown by their SMILES. Inconclusive results are not listed. Values without a mark were called inactive. Calls of active or inactive are those of the source. Calls come from the whole dose curve; as a rule, active = well fitted inhibition curve with a large enough effect; inconclusive = small, poorly fitted or top-dose-only effect, or effect the other way; inactive = flat fitted curve, though single readings scatter.
Potency is the fitted concentration of half-maximal effect.

Sequence of Pyruvate kinase (Leishmania mexicana) (Q27686 whole entry, looked up): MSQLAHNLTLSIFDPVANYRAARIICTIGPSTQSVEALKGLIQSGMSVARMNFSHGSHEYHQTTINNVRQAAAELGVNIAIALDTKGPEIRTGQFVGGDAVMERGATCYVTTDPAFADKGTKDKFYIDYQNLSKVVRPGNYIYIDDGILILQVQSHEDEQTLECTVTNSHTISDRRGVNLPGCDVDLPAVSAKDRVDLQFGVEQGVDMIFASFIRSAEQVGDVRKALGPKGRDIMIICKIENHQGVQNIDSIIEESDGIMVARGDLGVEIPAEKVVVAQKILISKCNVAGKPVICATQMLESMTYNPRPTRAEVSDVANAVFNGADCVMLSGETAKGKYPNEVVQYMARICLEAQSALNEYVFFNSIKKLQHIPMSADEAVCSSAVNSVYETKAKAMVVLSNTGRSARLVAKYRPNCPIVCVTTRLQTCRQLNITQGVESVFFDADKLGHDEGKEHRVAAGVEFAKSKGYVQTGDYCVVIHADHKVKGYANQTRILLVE

This experiment deals with Pyruvate kinase (Leishmania mexicana) (UniProt Q27686). Description: Confirmation Assay for Inhibitors of Leishmania Mexicana Pyruvate Kinase (LmPK): for Probe SAR.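 For activity change, negative = inhibition: plate controls were uninhibited enzyme for no effect and no enzyme wells for full effect.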 The note with it: purified LmPK, ATP generation, Kinase-Glo luminescence; series mostly up to 57.5 µM; activity change, negative = inhibition: at the top concentration. The text has this:
NIH Chemical Genomics Center [NCGC] Malcolm Walkinshaw, Hugh Morgan, Linda Gilmore University of Edinburgh, UK MLPCN Grant: 1 R03 MH085697-01 NCGC Assay Overview: Pyruvate kinase (L. Mexicana) (LmPK) enzyme was supplied as a highly purified (>95% pure) sulphate-free preparation from University of Edinburgh, UK and assayed for its ability to generate ATP from ADP using phosphoenolpyruvate (PEP) as a substrate. ATP generation was detected in a coupled reaction by luciferase-mediated luminescence, an ATP-dependent process. Pyruvate kinase substrates, PEP and ADP, were present in the assay at Km and approximately 10-fold below Km respectively. The enzyme was assayed at an intermediate level of activity to screen for both inhibitors and activators.
NCGC Assay Protocol Summary: Three uL of enzyme mix (kept on ice) in assay buffer (50 mM Imidazole pH7.2, 50 mM KCl, 7 mM MgCl2, 0.01% Tween 20, 0.05% BSA) containing PEP (0.5 mM final concentration) and LmPK (0.1 nM final concentration) was dispensed into white solid bottom 1,536 well microtiter plates. 23 nL of compound were delivered by a pin tool and 1 uL of ADP mix in assay buffer (r.t; 0.1 mM final ADP concentration) was added. Plates were incubated at room temperature for 1 hour. Two uL of detection mix (Kinase-Glo, Promega; at 4 degree Celsius protected from light) was added and luminescence read by a ViewLux (Perkin Elmer) at 1 second exposure/plate. Data were normalized to the uninhibited and AC100 inhibition (no enzyme). To monitor activation, the first column contained a five-fold concentration of LmPK (0.5 nM).
Background: Kinase-Glo reads ATP consumption through a luciferase reaction.
As for `Cc1ccc(NS(=O)(=O)c2ccc3c(c2)oc(=O)n3C)cc1C`, the “activity change, negative = inhibition” value is 8.92%.
Turning to `Cc1ccc(NS(=O)(=O)c2ccc3c(ccn3C)c2)cc1C`, the “activity change, negative = inhibition” value was -11%.
On the same count and under the same terms, the same measure for `O=C1c2ccccc2C(=O)N1c1cccc2ncccc12`: 5.45%.
As to `Cc1cc(=O)oc2cc(SC3=NS(=O)(=O)c4ccccc43)ccc12`, the Potency is 1.83 µM (active).
Same read-out and setting: in the case of `CC(C)c1ccccc1SC1=NS(=O)(=O)c2ccccc21` it was 1.83 µM (active).
For the molecule `COc1ccc(NS(=O)(=O)c2ccccc2C(=O)O)cc1`, the “activity change, negative = inhibition” value is 8.54%.
In the case of `Cc1ccc2nc(-c3ccc(C)o3)c(Nc3ccc(F)cc3)n2c1`, the “activity change, negative = inhibition” value is -21.2%.
With `O=C1c2ccccc2C(=O)N1c1noc2ccccc12`, the “activity change, negative = inhibition” value was 4.19%.
Same read-out and setting: the same measure for `O=C1c2ccccc2C(=O)N1c1nccs1`: -17.1%.
Turning to `Cc1cccc(OC2=NS(=O)(=O)c3ccccc32)c1`, the Potency was 7.02 µM (active).
As to `O=C1CCc2cc(S(=O)(=O)Nc3ccc4ccccc4c3)ccc2N1`, the “activity change, negative = inhibition” value is 19.4%.
Consider `Cc1ccc(C)c(SC2=N[S+](=O)([O-])c3cc(C(=O)Nc4ccc5ncccc5c4)ccc32)c1`, for which the “activity change, negative = inhibition” value was -10.8%.
Consider `O=S1(=O)N=C(Sc2cccc3cccnc23)c2ccccc21`, for which the Potency is 2.91 µM (active).
For the molecule `CSc1cc2c(s1)c1cnn(Cc3cccc(O)c3)c(=O)c1n2C`, the “activity change, negative = inhibition” value is 19.9%.
Turning to `O=C1NS(=O)(=O)c2cc(Cl)ccc21`, the “activity change, negative = inhibition” value is -0.814%.
On to `Cc1ccc(NS(=O)(=O)c2ccc3[nH]c(=O)[nH]c3c2)cc1C`, for which the “activity change, negative = inhibition” value is 0.937%.
The same measure, in the same setting: the same measure for `Cc1ccc(Nc2c(-c3ccsc3)nc3cccc(C)n23)cc1`: 10.1%.
Take `O=S1(=O)N=C(Oc2ccc3ccccc3c2)c2ccccc21`: the Potency was 4.11 µM (active).
For the molecule `Cc1ccc(NS(=O)(=O)c2cc3c(cc2N2CCCCC2)NC(=O)CC3)cc1C`, the “activity change, negative = inhibition” value was 10.8%.
Turning to `CC(=O)Nc1ccc(OC2=NS(=O)(=O)c3ccccc32)cc1`, the Potency was 4.11 µM (active).
In the case of `O=C1c2ccccc2C(=O)N1c1cccc(O)c1`, the “activity change, negative = inhibition” value is -8.63%.
The same measure, in the same setting: the same measure for `COc1ccc(N2C(=O)c3ccccc3C2=O)cc1`: 4.39%; for `Cc1nc(-c2ccc(S(=O)(=O)Nc3ccc(C)c(C)c3)s2)cs1`: 15.4%.
Same read-out and setting: in the case of `O=C1c2ccccc2C(=O)N1Cc1ccccn1` it was -7.55%; in that of `Cc1ccc(Nc2c(-c3ccc(C)o3)nc3cccc(C)n23)cc1`, 10.8%.
The same measure, in the same setting: the same measure for `Cc1cc(C)n2c(Nc3ccccc3)c(-c3ccc(C)o3)nc2n1`: 1.14%.
`Cc1ccc(-c2nc3ccc(Cl)cn3c2Nc2ccccc2)o1`: the “activity change, negative = inhibition” value is -0.673%.
On the same count and under the same terms, the same measure for `COc1ccc(-c2nc3cccc(C)n3c2Nc2ccc(C)cc2)cc1`: 1.54%; for `Cc1ccc(NS(=O)(=O)c2cc3c(cc2-c2ccco2)NC(=O)CO3)cc1C`: 9.07%; for `Cc1ccn2c(NC3CCCCC3)c(-c3ccc(C)o3)nc2c1`: 0%.
On to `Cc1ccc(NS(=O)(=O)c2cc3c(cc2Cl)NC(=O)CO3)cc1C`, for which the “activity change, negative = inhibition” value is 10.2%.
Still for that read-out and setting: in the case of `Cc1ccc2nc(-c3ccc(C)o3)c(NC3CCCC3)n2c1` it was 2.25%; in that of `COc1ccccc1N1C(=O)c2ccccc2C1=O`, 27.3%; in that of `Cc1ccc(NS(=O)(=O)c2cc3c(cc2/C=C/c2ccccc2)NC(=O)CO3)cc1C`, 11%.
As to `COc1ccc(Nc2c(-c3ccc(C)o3)nc3ccccn23)cc1`, the “activity change, negative = inhibition” value is 22.7%.
Still for that read-out and setting: in the case of `COc1ccc(N2C(=O)c3ccccc3S2(=O)=O)cc1` it was 6.47%.
Still for that read-out and setting: in the case of `O=C1CCc2cc(S(=O)(=O)Nc3ccncc3)ccc2N1` it was -1.99%; in that of `Cc1ccc(NS(=O)(=O)c2ccc(Cl)cc2)cc1C`, 7.67%.
Consider `COC(=O)c1ccc2c(c1)S(=O)(=O)NC2=O`, for which the “activity change, negative = inhibition” value was -0.49%.
In the case of `Cc1ccc(NS(=O)(=O)c2ccc3c(c2)CCC(C)(C)O3)cc1C`, the “activity change, negative = inhibition” value is 9.34%.
